Measured values reported in the supplement of paper PMC12645437, “Orthogonal IMiD-Degron Pairs Induce Selective Protein Degradation in Cells” (ACS Chemical Biology, 2025).
Over roughly 8,300 sequences, “log2 fold change of degron read counts, EGFP-low vs EGFP+ sorted cells (limma voom), compound-induced degradation” has its median near -1.1; the highest 2% begin near 3.2. The sample holds the highest values, similar sequences and a random draw of the others, so the mix is not that of the screen.

T1: CRBN, Q96SW2
T1 chain: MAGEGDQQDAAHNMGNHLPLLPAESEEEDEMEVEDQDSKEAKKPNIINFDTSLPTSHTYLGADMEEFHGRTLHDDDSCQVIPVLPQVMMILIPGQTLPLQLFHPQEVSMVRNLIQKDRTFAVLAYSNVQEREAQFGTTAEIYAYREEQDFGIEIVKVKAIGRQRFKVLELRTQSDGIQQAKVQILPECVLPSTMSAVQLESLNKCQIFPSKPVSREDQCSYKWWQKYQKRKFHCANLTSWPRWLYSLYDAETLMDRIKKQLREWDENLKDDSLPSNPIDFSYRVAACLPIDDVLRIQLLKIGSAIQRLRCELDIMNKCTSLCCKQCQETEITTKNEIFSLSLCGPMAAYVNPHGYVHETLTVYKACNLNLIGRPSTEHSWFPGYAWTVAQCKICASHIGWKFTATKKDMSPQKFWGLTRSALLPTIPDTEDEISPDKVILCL

B1: 46F_47W_49P_50Q_52G_53A_54T_55F_67L_, Q9UKT9 (peptide)
chain: FWCPQCGATFTQKGNLLRHIKL
B2: 46F_47M_49D_50Q_52G_53A_54A_55F_67L_, Q9UKT9 (peptide)
chain: FMCDQCGAAFTQKGNLLRHIKL
B3: 46L_47Y_49N_50Q_52G_53F_54L_55C_67L_, Q9UKT9 (peptide)
chain: LYCNQCGFLCTQKGNLLRHIKL
B4: 46F_47E_49E_50I_52G_53R_54S_55F_67L_, Q9UKT9 (peptide)
chain: FECEICGRSFTQKGNLLRHIKL
B5: 46F_47N_49E_50Q_52G_53A_54W_55F_67L_, Q9UKT9 (peptide)
chain: FNCEQCGAWFTQKGNLLRHIKL
B6: 46F_47L_49D_50I_52G_53A_54D_55F_67L_, Q9UKT9 (peptide)
chain: FLCDICGADFTQKGNLLRHIKL
B7: 46F_47H_49P_50I_52G_53R_54N_55F_67L_, Q9UKT9 (peptide)
chain: FHCPICGRNFTQKGNLLRHIKL
B8: 46F_47E_49E_50I_52G_53A_54D_55F_67L_, Q9UKT9 (peptide)
chain: FECEICGADFTQKGNLLRHIKL
B9: 46L_47V_49P_50I_52G_53F_54N_55C_67L_, Q9UKT9 (peptide)
chain: LVCPICGFNCTQKGNLLRHIKL
B10: 46L_47W_49P_50I_52G_53F_54P_55C_67L_, Q9UKT9 (peptide)
chain: LWCPICGFPCTQKGNLLRHIKL
B11: 46F_47Q_49P_50I_52G_53A_54F_55F_67L_, Q9UKT9 (peptide)
chain: FQCPICGAFFTQKGNLLRHIKL
B12: 46F_47I_49P_50I_52G_53H_54P_55F_67L_, Q9UKT9 (peptide)
chain: FICPICGHPFTQKGNLLRHIKL
B13: 46F_47M_49P_50I_52G_53A_54M_55F_67L_, Q9UKT9 (peptide)
chain: FMCPICGAMFTQKGNLLRHIKL
B14: 46F_47M_49P_50I_52G_53A_54D_55F_67L_, Q9UKT9 (peptide)
chain: FMCPICGADFTQKGNLLRHIKL
B15: 46F_47I_49P_50I_52G_53A_54P_55F_67L_, Q9UKT9 (peptide)
chain: FICPICGAPFTQKGNLLRHIKL
B16: 46F_47I_49P_50I_52G_53A_54D_55F_67L_, Q9UKT9 (peptide)
chain: FICPICGADFTQKGNLLRHIKL
B17: 46F_47A_49P_50I_52G_53A_54P_55F_67L_, Q9UKT9 (peptide)
chain: FACPICGAPFTQKGNLLRHIKL
B18: 46F_47A_49P_50I_52G_53A_54D_55F_67L_, Q9UKT9 (peptide)
chain: FACPICGADFTQKGNLLRHIKL
B19: 46F_47Q_49P_50I_52G_53A_54P_55F_67L_, Q9UKT9 (peptide)
chain: FQCPICGAPFTQKGNLLRHIKL
B20: 46F_47Q_49P_50I_52G_53R_54P_55F_67L_, Q9UKT9 (peptide)
chain: FQCPICGRPFTQKGNLLRHIKL
B21: 46F_47M_49P_50I_52G_53A_54P_55F_67L_, Q9UKT9 (peptide)
chain: FMCPICGAPFTQKGNLLRHIKL
B22: 46F_47A_49P_50I_52G_53A_54M_55F_67L_, Q9UKT9 (peptide)
chain: FACPICGAMFTQKGNLLRHIKL
B23: 46F_47D_49N_50I_52G_53A_54Q_55F_67L_, Q9UKT9 (peptide)
chain: FDCNICGAQFTQKGNLLRHIKL
B24: 46F_47R_49E_50Q_52G_53A_54L_55F_67L_, Q9UKT9 (peptide)
chain: FRCEQCGALFTQKGNLLRHIKL
B25: 46F_47R_49P_50I_52G_53H_54T_55F_67L_, Q9UKT9 (peptide)
chain: FRCPICGHTFTQKGNLLRHIKL
B26: 46F_47S_49E_50I_52G_53R_54Y_55F_67L_, Q9UKT9 (peptide)
chain: FSCEICGRYFTQKGNLLRHIKL
B27: 46F_47D_49N_50I_52G_53A_54R_55F_67L_, Q9UKT9 (peptide)
chain: FDCNICGARFTQKGNLLRHIKL
B28: 46L_47F_49P_50I_52G_53F_54M_55C_67L_, Q9UKT9 (peptide)
chain: LFCPICGFMCTQKGNLLRHIKL

Target: T1, CRBN, Q96SW2
Test: log2 fold change of degron read counts, EGFP-low vs EGFP+ sorted cells (limma voom), compound-induced degradation; higher = more compound-induced degradation of the degron-EGFP fusion; degrons are variants of IKZF1/3 zinc finger 2; compound dose not given here
Details: Jurkat, 18 h
[1] = compound: compound 19 (5-tert-butyl-thalidomide)
[2] = compound: compound 22 (5-morpholino-thalidomide)
[3] = compound: compound 33 (diphenyl IMiD analogue)
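Note: pooled lentiviral library of zinc finger degron-EGFP fusions in mCherry-positive Jurkat cells, FACS-sorted after compound exposure, with degron abundance counted by next-generation sequencing.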

Sequence | log2 fold change of degron read counts [1] | log2 fold change of degron read counts [2] | log2 fold change of degron read counts [3] | log2 fold change of degron read counts (compound: thalidomide)
B1 | -0.373 | 1.49 | 0.797 | -1.24
B2 | -1.96 | -2.12 | 0.439 | -2.32
B3 | -1.29 | -1.42 | -1.67 | -1.29
B4 | -2.51 | -3.16 | -1.24 | -1.32
B5 | -2.53 | -2.58 | -2.99 | -2.13
B6 | -2.36 | -3.49 | -2.12 | -2.22
B7 | -0.818 | -0.983 | -0.208 | -0.527
B8 | -1.96 | -2.74 | 0.273 | 0.225
B9 | -0.376 | 1.56 | 1.51 | 2.74
B10 | 1.54 | 1.47 | 1.88 | 1.22
B11 | -1.33 | -0.0266 | 2.3 | 2.67
B12 | -1.76 | -0.823 | -0.563 | 0.027
B13 | -0.414 | -0.22 | 1.72 | 0.511
B14 | -1.3 | -0.0353 | 2.99 | 1.23
B15 | 1.94 | 3.65 | 2.52 | 3.16
B16 | -0.647 | 0.966 | 1.15 | 1.89
B17 | 3.7 | 3.03 | 1.56 | 2.64
B18 | 2.75 | 0.745 | 0.673 | 0.2
B19 | 3.38 | 3.6 | 2.53 | 3.65
B20 | 0.103 | 1.27 | 0.384 | 2.92
B21 | 3.36 | 3.49 | 3.09 | 2.98
B22 | 2.8 | 1.12 | 0.702 | 0.265
B23 | -0.355 | -0.127 | -0.237 | 0.552
B24 | -3.49 | -2.97 | -0.178 | -1.64
B25 | -2.68 | -2.91 | -2.15 | -2.02
B26 | -0.304 | -1.64 | -1.28 | -1.44
B27 | 1.3 | 0.634 | -0.123 | 1.24
B28 | 2.71 | 2.77 | 2.05 | 0.947
